Data taken from PubChem BioAssay (NCI).
This is part of a sample that, as a whole, favours compounds with a hit. Of some 79,000 tested, about 15% had one in any assay. A number with no mark means an inactive call. The source made the active and inactive calls. Cut-off read from the data, not from the text of the source: active = growth inhibition above about 70%; inactive = the rest.

What was measured:
[1] = NCI Yeast Anticancer Drug Screen. Data for the rad50 strain (AID 155);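 note: 0% = growth of vehicle-only cultures of the same strain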; conditions: S. cerevisiae rad50 strain growth inhibition, stronger effect = higher value
Procedure, shortened: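 Growth of the mutant yeast was measured after compound exposure and referenced to vehicle-treated cultures.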

[2] = NCI Yeast Anticancer Drug Screen. Data for the mec2-1 strain (AID 157); conditions: S. cerevisiae mec2-1 strain, stronger effect = higher value
Procedure, shortened: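 Strain: mec2-1 (DNA repair/cell cycle alteration). Compound exposure, then growth measured; inhibition expressed relative to vehicle.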

[3] = NCI Yeast Anticancer Drug Screen. Data for the sgs1 mgt1 strain (AID 161);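 note: 0% = growth of cultures given vehicle only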; conditions: S. cerevisiae sgs1 mgt1 strain, stronger effect = higher value
Procedure, shortened: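 Mutant yeast exposed to compound; growth scored against vehicle-only wells.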

[4] = NCI Yeast Anticancer Drug Screen. Data for the cln2 rad14 strain (AID 165);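 note: 0% = growth equal to vehicle treated cultures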; conditions: S. cerevisiae cln2 rad14 strain, stronger effect = higher value
Procedure, shortened: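 Compounds are applied to the cln2 rad14 yeast strain, and growth is then compared with that of vehicle-treated cultures to give inhibition.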

[5] = NCI Yeast Anticancer Drug Screen. Data for the bub3 strain (AID 167); conditions: S. cerevisiae bub3 mutant strain, stronger effect = higher value
Procedure, shortened: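 Whole-cell yeast assay. The mutant strain was incubated with compounds, and growth inhibition was determined by comparison with vehicle-treated cells.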

[6] = NCI Yeast Anticancer Drug Screen. Data for the mlh1 rad18 strain (AID 175); conditions: S. cerevisiae mlh1 rad18 strain growth inhibition, stronger effect = higher value
Procedure, shortened: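 Read-out is yeast growth inhibition, calculated against vehicle-only controls. The compound was applied to a strain engineered with DNA damage repair alterations.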

[7] = at 5.0 µM (retest, dose inferred, filed as 0.5)
[8] = at 50.0 µM (retest, dose inferred, filed as 5.0)

| SMILES | growth inhibition [1, 7] | growth inhibition [1, 8] | growth inhibition ([1]; at 50.0 µM) | growth inhibition [2, 7] | growth inhibition [2, 8] | growth inhibition ([2]; at 50.0 µM) | growth inhibition [3, 7] | growth inhibition [3, 8] | growth inhibition ([3]; at 50.0 µM) | growth inhibition [4, 7] | growth inhibition [4, 8] | growth inhibition ([4]; at 50.0 µM) | growth inhibition [5, 7] | growth inhibition [5, 8] | growth inhibition ([5]; at 50.0 µM) | growth inhibition [6, 7] | growth inhibition [6, 8] | growth inhibition ([6]; at 50.0 µM) |
| --- | --- | --- | --- | --- | --- | --- | --- | --- | --- | --- | --- | --- | --- | --- | --- | --- | --- | --- |
| Cc1cc(Cl)n2c(nc3ccccc32)c1C#N | 13% | 90% (active) | 98.2% (active) | 23% | 97% (active) | 98.5% (active) | 16% | 94% (active) | 99% (active) | 2% | 89% (active) | 96.8% (active) | 18% | 92% (active) | 98% (active) | 28% | 94% (active) | 98.3% (active) |
| CCN(CC)C(=S)N/N=C(/c1ccccc1)c1ccccn1 | 42% | 96% (active) | 70.7% (active) | 92% (active) | 97% (active) | 76.9% (active) | 44% | 97% (active) | 81.8% (active) | 80% (active) | 95% (active) | 81.8% (active) | 95% (active) | 96% (active) | 85.2% (active) | 96% (active) | 97% (active) | 83.1% (active) |
| C=C(CS(=O)(=O)c1ccccc1)[P+](c1ccccc1)(c1ccccc1)c1ccccc1 | 0% | 95% (active) | 29.2% | -6% | 92% (active) | 37.5% | -6% | 95% (active) | 34.4% | -1% | 81% (active) | 28.5% | -3% | 88% (active) | 2.15% | -2% | 92% (active) | 67.5% |
| CCCN(CCC)C(=O)c1cccc2ccccc12 | 3% | 7% | 6.8% | 4% | 6% | -19.1% | 1% | 9% | 44.5% | 3% | 22% | -1.9% | 6% | 28% | 27.2% | 6% | 7% | 7.5% |
| CCN1CCC(O)(/C=C/c2ccccc2)C(C(=O)/C=C/c2ccccc2)C1 (centres undefined) | 11% | 89% (active) | 97.7% (active) | 6% | 80% (active) | 98.2% (active) | 13% | 82% (active) | 97.8% (active) | 13% | 74% (active) | 85.1% (active) |  |  |  | 19% | 93% (active) | 96% (active) |
| CCCCCCCCCCCC(=O)N(CCOC(=O)c1ccco1)CCOC(=O)c1ccco1 | 46% | 96% (active) | 99% (active) | 43% | 99% (active) | 99% (active) | 31% | 98% (active) | 99.2% (active) | 29% | 98% (active) | 98.5% (active) | 34% | 96% (active) | 97.8% (active) | 34% | 97% (active) | 98.8% (active) |
| c1ccc2c(Nc3ccc(Oc4ccc(Nc5c6ccccc6nc6ccccc56)cc4)cc3)c3ccccc3nc2c1 | 50% | 99% (active) | 82.8% (active) | 8% | 100% (active) | 6.6% | 31% | 99% (active) | -22.9% | 6% | 99% (active) | 6.45% | 10% | 99% (active) | -1.8% | 20% | 99% (active) | 10.3% |
| [O-][n+]1ccc(Br)c(/C=C/c2ccccc2)c1 | 0% | 20% | 24.1% | -5% | 32% | 18.1% | -2% | 23% | 20% | 0% | 9% | 2.3% | -5% | 9% | 24.6% | 2% | 79% (active) | 56.1% |
| Nc1ccc2[nH]c3ccccc3c2c1 | -4% | 6% | 92.3% (active) | 0% | 1% | -17.6% | -9% | 0% | 40.2% | -5% | 3% | -38% | -1% | 18% | 25.2% | 0% | 29% | 16.8% |
| O=C(Nc1ccc(Br)cc1)Oc1ccccc1C(=O)Nc1ccccc1 | 6% | 95% (active) | 79.1% (active) | 1% | 96% (active) | 70.3% (active) | 0% | 98% (active) | 91% (active) | 2% | 94% (active) | 54.2% | 5% | 98% (active) | 89.9% (active) | 4% | 96% (active) | 97.8% (active) |
| N=C(N)c1ccc(-c2ccc(-c3ccc(C(=N)N)cc3)o2)cc1 | 17% | 88% (active) | 94.8% (active) | -6% | 52% | 89% (active) | 1% | 61% | 90.3% (active) | -2% | 35% | 75.5% (active) | 4% | 62% | 92.8% (active) | -10% | 76% (active) | 92.2% (active) |
| CCOC(=O)/C=C\c1c(Cl)n(-c2ccccc2)c(=O)n(-c2ccccc2)c1=O | 31% | 98% (active) | 87.7% (active) | 24% | 99% (active) | 90.5% (active) | 23% | 99% (active) | 89.8% (active) | 26% | 99% (active) | 90.3% (active) | 31% | 99% (active) | 85.6% (active) | 27% | 98% (active) | 92.3% (active) |
| C#C[C@]1(OC(C)=O)CC[C@H]2[C@@H]3CCC4=CC(=O)CC[C@@H]4[C@H]3CC[C@@]21C | 4% | 16% | 97.6% (active) | 7% | 15% | 88.3% (active) | 2% | 29% | 97.2% (active) | 9% | 22% | 89.7% (active) | 5% | 13% | 93.8% (active) | 3% | 19% | 96.8% (active) |
| CSc1nc(C)c(C(=O)CCN2CCOCC2)s1 | -7% | 67% | 99.5% (active) | 11% | 99% (active) | 99.6% (active) | -4% | 75% (active) | 99.6% (active) | -6% | 89% (active) | 93% (active) | -12% | 92% (active) | 47.6% | -5% | 88% (active) | 99.2% (active) |
| Cc1ccc(S(=O)(=O)CC2(Br)Cc3ccccc3C2=O)cc1 (centres undefined) | 79% (active) | 99% (active) | 97.3% (active) | 76% (active) | 99% (active) | 98.8% (active) | 86% (active) | 99% (active) | 99.1% (active) | 24% | 99% (active) | 98.2% (active) | 85% (active) | 99% (active) | 99% (active) | 75% (active) | 98% (active) | 98.5% (active) |
| Nc1cc(S(=O)(=O)O)cc2cc(S(=O)(=O)O)c(N=Nc3ccccc3)c(O)c12 | 0% | -1% | 99.3% (active) | -2% | 5% | 99.2% (active) | 0% | 0% | 99.3% (active) | 12% | 3% | 96.5% (active) | -36% | 10% | 99% (active) | 0% | 1% | 98.7% (active) |
| CC1CN(CC2CCCCCCCCCCC2=O)CC(C)O1 (centres undefined) | 59% | 74% (active) | 73.5% (active) | 25% | 45% | 65.5% | 52% | 53% | 83.8% (active) | 62% | 59% | 60.4% | 67% | 79% (active) | 75.8% (active) | 74% (active) | 86% (active) | 69.9% |
| COC1=CC(=O)c2c(O)c3c(c(O)c2C1=O)OC1(Oc2c(cc4cc(C)oc(=O)c4c2O)CC1O)C3O (centres undefined) | 96% (active) | 97% (active) | 91.1% (active) | 98% (active) | 99% (active) | 92.5% (active) | 97% (active) | 98% (active) | 92.8% (active) | 98% (active) | 99% (active) | 90.5% (active) | 99% (active) | 99% (active) | 91% (active) | 97% (active) | 98% (active) | 91% (active) |
| O=c1[nH]n(CCc2ccccn2)c(=O)c(Cl)c1Cl | -5% | -5% | 9.25% | -9% | -1% | 1.95% | -3% | -26% | 12.4% | 2% | 6% | -6.2% | 2% | 7% | -11.2% | -17% | 13% | -17.2% |
